According to PubChem BioAssay (Tox21):
Inconclusive results are not listed. Active and inactive are the calls of the source. Calls come from the whole dose curve.

molecular target: Thyrotropin receptor (Homo sapiens) (UniProt P16473); assay: qHTS assay to identify small molecule agonists of the thyroid stimulating hormone receptor (TSHR) signaling pathway (AID 1224843); conditions: TSHR-HEK293 cells, cAMP HTRF, agonist mode, 30 min; series mostly up to 92.4 µM; note: nearly all actives have a fitted effect of over 45% in size
Sequence (P16473 whole entry, looked up): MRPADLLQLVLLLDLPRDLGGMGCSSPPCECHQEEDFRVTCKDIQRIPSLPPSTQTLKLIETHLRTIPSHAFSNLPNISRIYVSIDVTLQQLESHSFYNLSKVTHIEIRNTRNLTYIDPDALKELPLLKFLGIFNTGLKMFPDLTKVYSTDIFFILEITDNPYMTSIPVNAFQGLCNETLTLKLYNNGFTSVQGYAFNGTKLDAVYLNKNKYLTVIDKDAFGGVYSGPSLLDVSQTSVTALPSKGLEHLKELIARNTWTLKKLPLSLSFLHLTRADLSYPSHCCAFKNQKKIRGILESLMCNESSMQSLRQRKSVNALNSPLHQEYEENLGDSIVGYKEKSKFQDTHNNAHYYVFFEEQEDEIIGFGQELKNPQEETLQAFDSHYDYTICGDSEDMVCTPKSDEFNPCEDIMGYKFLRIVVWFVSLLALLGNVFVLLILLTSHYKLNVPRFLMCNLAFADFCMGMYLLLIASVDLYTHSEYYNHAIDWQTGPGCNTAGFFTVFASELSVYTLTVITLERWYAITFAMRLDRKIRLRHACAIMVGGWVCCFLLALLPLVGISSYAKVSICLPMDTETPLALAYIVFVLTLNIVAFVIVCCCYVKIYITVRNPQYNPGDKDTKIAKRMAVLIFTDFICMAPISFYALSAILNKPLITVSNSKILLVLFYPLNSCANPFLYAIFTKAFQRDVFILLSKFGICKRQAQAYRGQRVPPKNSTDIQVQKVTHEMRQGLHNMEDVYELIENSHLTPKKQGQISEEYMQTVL
Text: National Center for Advancing Translational Sciences [NCATS]
NIH Chemical Genomics Center [NCGC]
U.S. Environmental Protection Agency [EPA]
National Institutes of Environmental Health Sciences [NIEHS]
National Toxicology Program [NTP]
U.S. Food and Drug Administration [FDA]
TSHR is the receptor for thyrotropin (thyroid stimulating hormone or TSH), a member of the glycoprotein hormone family. TSH is released by the anterior pituitary gland and is the main regulator of thyroid gland growth and development. Upon binding circulating thyrotropin, a G-protein signal cascade activates adenylyl cyclase and […] cAMP concentration is increased. cAMP is a key second messenger involved extensively in cellular signal transduction pathways associated with the majority of G-protein coupled receptors (GPCRs). The activation of these GPCRs by neurotransmitters, lipids, nucleotides, peptides and hormones results in the activation or the inhibition of plasma membrane-bound adenylate cyclase through heterotrimeric G-proteins. A cell-based TSHR assay was used to screen the Tox21 10K library for compounds that can modulate TSHR in agonist mode.
Tox21 Assay Protocol Summary:
TSHR-Hek293 cells were dispensed at 800 cells/4uL/well in 1536-well white plates using a Multidrop dispenser. […] The plates were incubated at room temperature for 30 min. 2.5 ul/well of cAMP-d2 and 2.5ul/well of anti-cAMP-cryptate was added respectively into the assay plates using a Flying Reagent Dispenser. After 1 hr incubation at room temperature, the fluorescence intensity in the plates was measured using an Envision plate reader. Each test compound was measured at 15 concentrations and in triplicates.
% is set by controls: 0 for no effect and ±100 for the full control effect.

SMILES	outcome	activation
Nc1cc(N)cc(C(=O)O)c1	inactive	–
NC(N)=NS(=O)(=O)c1ccc(N)cc1	inactive	–
CCO[Si](CCCN=C=O)(OCC)OCC	inactive	–
O=C(O)c1ccc[n+]([O-])c1	inactive	–
CCCCc1ccc(N)cc1	inactive	–
CN(C)CCOC(c1ccc(Cl)cc1)c1ccccn1 (stereo not given)	inactive	–
C=CCn1c(=O)n([C@@H]2O[C@H](CO)[C@@H](O)[C@H]2O)c2nc(N)[nH]c(=O)c21	inactive	–
OCC(O)[C@@H](O)[C@H](O)[C@H](O)CO[C@H]1O[C@H](CO)[C@@H](O)[C@H](O)[C@H]1O (stereo not given in full)	inactive	–
NS(=O)(=O)c1cc2c(cc1Cl)NC(CSCc1ccccc1)=NS2(=O)=O	inactive	–
CC(C)(C)OC(=O)N1C[C@@H](F)C[C@H]1C(=O)O	inactive	–
NC(=O)c1ncn([C@@H]2O[C@H](CO)[C@@H](O)[C@H]2O)c1N	inactive	–
CC12CCC(CC1=O)C2(C)C (stereo not given)	inactive	–
COC(=O)c1ccc(C(=O)OC)c(C(=O)OC)c1	inactive	–
OCCN1C[C@H](O)[C@@H](O)[C@H](O)[C@H]1CO	inactive	–
Cn1ccc2cc3c(cc21)CCN3C(=O)Nc1cccnc1	–	14.6% [at 19 µM] (inactive)
OC[C@H]1O[C@@H]2O[C@H]3[C@H](O)[C@@H](O)[C@@H](O[C@H]4[C@H](O)[C@@H](O)[C@@H](O[C@H]5[C@H](O)[C@@H](O)[C@@H](O[C@H]6[C@H](O)[C@@H](O)[C@@H](O[C@H]7[C@H](O)[C@@H](O)[C@@H](O[C@H]8[C@H](O)[C@@H](O)[C@@H](O[C@H]9[C@H](O)[C@@H](O)[C@@H](O[C@H]1[C@H](O)[C@H]2O)O[C@@H]9CO)O[C@@H]8CO)O[C@@H]7CO)O[C@@H]6CO)O[C@@H]5CO)O[C@@H]4CO)O[C@@H]3CO	inactive	–
CCCCCCCCC=O	inactive	–
Cc1c(F)cc2c(=O)c(C(=O)O)cn3c2c1CCC3C (stereo not given)	inactive	–
C1CCCCCCCCCCC1	–	-4.17% [at 19 µM] (inactive)
CCc1cc(S(=O)(=O)O)c2cc(C(C)C)cccc1-2	inactive	–

SMILES	outcome	activation
O=C(CCOCCOCCOCCOCCC(=O)Nc1c(I)cc(I)c(C(=O)O)c1I)Nc1c(I)cc(I)c(C(=O)O)c1I	inactive	–
Cc1onc(-c2ccccc2)c1-c1ccc(S(N)(=O)=O)cc1	inactive	–
CC(C)N1C(=O)c2ccccc2C1=O	inactive	–
Nc1ccc2cc(S(=O)(=O)O)ccc2c1	inactive	–
NCCN1CCNC1=O	inactive	–
O=Cc1ccccc1[N+](=O)[O-]	inactive	–
C=C(C)[C@@H]1CCC2=CC(=O)C[C@@H](C)[C@]2(C)C1	inactive	–
Oc1cc(O)c2c(c1)O[C@H](c1ccc(O)c(O)c1)[C@H](O)C2	inactive	–
Cc1ccccc1C(=O)O	inactive	–
CCCC(C)C(=O)O (stereo not given)	inactive	–
CCCc1ccc(N)cc1	inactive	–
C=C(C)C1CC=C(C)C(O)C1 (stereo not given)	inactive	–
CO	inactive	–
C=C(C)C(=O)OCCC(C)OC(=O)C(=C)C (stereo not given)	inactive	–
CC(C)[N+](C)(C)CC(O)COc1cccc2ccccc12 (stereo not given)	inactive	–
C#CC(O)CCCCC (stereo not given)	inactive	–
CCCOc1ccccc1-c1nc2n[nH]nc2c(=O)[nH]1	inactive	–
CC1=CC(=O)CCC1	inactive	–
O=C(O)c1cccc(C(=O)O)n1	inactive	–
C[N+](C)(C)CC[N+]1(C)Cc2c(Cl)c(Cl)c(Cl)c(Cl)c2C1	inactive	–
